TWEAK Fn14 block: inhibitors of TWEAK-Fn14 signaling, primary screen, luciferase reporter cells, uHTS; TWEAK-stimulated Fn14 reporter cells, luciferase luminescence, 8 h; inhibition, % at 10 µM; actives 2% (n = 360,000); in the data active = inhibition above about 50%
HIF-2a inh: HIF-2a reporter inhibitors, primary screen, luminescence, 786-0 RCC cells | actives 0.72% (n = 360,000) | inhibition, % at 18.8 µM | AID 624352, 2012 | 786-0 RCC cells HIF-2a reporter, luciferase luminescence, overnight;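 active = inhibition of the luminescence signal of 40% or more relative to plate controls, in a single-dose primary screen at 18.75 µM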
KKLEB tox: cytotoxicity in KKLEB CF airway cells, primary screen, cytotoxicity control for CF NF-kB inhibitor project, cell-based, uHTS, fluorescence assay plates; KKLEB CF airway cells viability, ATPlite luminescence, overnight; stronger effect = lower value; cells stimulated with P. aeruginosa culture filtrate; AID 602141, 2011; activity change (cytotoxicity), % at 5 µM; actives 0.36% (n = 360,000);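 active = corrected activity change at or below -50% at 5 µM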
hiPSC survival: enhancers of single-cell hiPSC survival, primary screen, ATPlite luminescence | survival enhancement, % at 20 µM | actives 0.044% (n = 360,000) | 100% = ROCK inhibitor wells, 0% = DMSO; in the data active = survival enhancement above about 18%;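 also: cells exposed to compounds for 16 hours before the ATP read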
LGR2 inh: inhibitors of bursicon-induced LGR2 CRE-luciferase signal, primary screen, cell-based, HEK293, CRE-luciferase reporter, bursicon stimulation; actives 0.35% (n = 380,000); bursicon-stimulated, 4 h; inhibition, % at 9.99 µM; AID 720647, 2013; Drosophila bursicon receptor LGR2 (rickets);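 active = drop in luminescence signal, shown as inhibition above about 50% in the replicate tests, limit read from the data, passing the limit was not always enough; inconclusive = probably only some replicates passing the limit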;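 also: agonist challenge used bursicon conditioned medium at about half maximal strength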
CF NFkB inh: inhibitors of PAF-induced NF-kB signaling, primary screen, cell-based, GFP fluorescence, uHTS. KKLEB NF-kB-GFP reporter, GFP fluorescence overnight. inhibition, % at 5 µM. actives 0.86% (n = 360,000);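 active = at least 50% inhibition at 5 µM, scaled per plate between neutral and stimulator controls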;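 also: PAF is a Pseudomonas aeruginosa culture filtrate used as stimulus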
Mdm2-MdmX confirm: retested Mdm2-MdmX interaction blockers, confirmation, cell-based, luminescence, single concentration, set 2; shares compounds with HIF-2a inh; SaOS-2 split-luciferase Mdm2/MdmX complementation; inhibition, % at 8 µM; actives 99% (n = 740); AID 504601, 2011;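 active = mean inhibition of the luminescence signal across two replicates at or above 26 percent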
Target sequence (O15151 whole entry, looked up): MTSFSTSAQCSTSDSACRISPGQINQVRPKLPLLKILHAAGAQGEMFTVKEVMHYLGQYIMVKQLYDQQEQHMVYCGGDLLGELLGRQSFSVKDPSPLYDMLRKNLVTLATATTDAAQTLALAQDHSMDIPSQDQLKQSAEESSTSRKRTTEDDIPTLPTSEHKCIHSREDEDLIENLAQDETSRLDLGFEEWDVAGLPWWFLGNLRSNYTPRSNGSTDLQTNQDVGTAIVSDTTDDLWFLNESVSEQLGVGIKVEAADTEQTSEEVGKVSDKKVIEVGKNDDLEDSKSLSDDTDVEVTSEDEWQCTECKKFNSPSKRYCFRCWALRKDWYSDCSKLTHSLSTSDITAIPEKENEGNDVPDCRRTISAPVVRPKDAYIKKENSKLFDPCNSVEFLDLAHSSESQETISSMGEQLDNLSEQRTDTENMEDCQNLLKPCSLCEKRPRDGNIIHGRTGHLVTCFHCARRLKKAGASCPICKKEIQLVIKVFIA
Target sequence (Q00987 whole entry, looked up): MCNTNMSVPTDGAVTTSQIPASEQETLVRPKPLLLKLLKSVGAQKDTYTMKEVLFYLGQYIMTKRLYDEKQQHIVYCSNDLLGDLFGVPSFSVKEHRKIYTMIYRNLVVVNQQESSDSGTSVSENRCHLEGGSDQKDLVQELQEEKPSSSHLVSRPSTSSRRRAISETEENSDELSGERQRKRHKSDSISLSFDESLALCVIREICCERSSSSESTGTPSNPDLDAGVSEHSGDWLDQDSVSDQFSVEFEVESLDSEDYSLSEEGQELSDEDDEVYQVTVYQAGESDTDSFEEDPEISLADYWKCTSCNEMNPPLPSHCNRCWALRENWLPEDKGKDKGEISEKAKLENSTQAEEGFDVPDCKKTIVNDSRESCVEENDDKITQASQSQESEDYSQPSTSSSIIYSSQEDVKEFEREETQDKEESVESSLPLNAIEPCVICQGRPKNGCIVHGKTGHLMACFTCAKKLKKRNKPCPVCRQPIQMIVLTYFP
HIF-2a inh conf: HIF-2a reporter inhibitor retest, confirmation, luminescence, 786-0 RCC cells. actives 56% (n = 1,800). HIF-2a luciferase reporter luminescence, overnight. inhibition, % at 18.8 µM. shares compounds with HIF-2a inh;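 active = mean inhibition across four replicates of at least 40 percent at the single tested concentration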
HIF-1a counter: HIF-1a luciferase reporter signal reduction – MiaPaCa-2 cells, single concentration, counter-screen for HIF-2a inhibitor project, confirmation; MiaPaCa-2 HIF-1a luciferase reporter, desferoxamine, overnight; shares compounds with HIF-2a inh; inhibition, % at 18.8 µM; AID 651589, 2012; actives 72% (n = 1,800);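 active = mean inhibition of the reporter signal across four replicates at the single tested dose of 50% or more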
A number is an active result; n = inactive; u = inconclusive; x = not tested or not shown. This is a sample that favours compounds with a hit; in the whole collection about 2.3% have one here.

SMILES | TWEAK Fn14 block | HIF-2a inh | KKLEB tox | hiPSC survival | LGR2 inh | CF NFkB inh | HIF-2a inh conf | HIF-1a counter | others
C[C@H](CO)N1C[C@H](C)[C@H](CN(C)Cc2ccc3c(c2)OCO3)Oc2c(NS(=O)(=O)c3ccc(Cl)cc3)cccc2C1=O | x | x | x | x | n | x | x | x
O=C(Cn1ncc(Cl)c(Cl)c1=O)NC(=O)NC1CCCCC1 | 104.1 | 84.2 | -64.3 | n | 96.3 | 90.5 | 91.7 | 105.6 | Mdm2-MdmX confirm=101.5
CN1CCC(N(C)CC(O)c2ccccc2)CC1 (stereo not drawn) | n | n | n | n | n | n | x | x
CCN(CC)c1ccc(/C=N/NC(=O)c2cccc(S(=O)(=O)N3CCOCC3)c2)c(O)c1 | n | n | n | n | n | n | x | x | Mdm2-MdmX confirm=91
FC(F)Oc1ccc(NC(=S)NCc2ccccc2)cc1 | n | n | n | n | x | n | x | x
Oc1cc(OCc2ccccc2)ccc1-c1[nH]ncc1-c1ccccc1 | n | 57.3 | n | n | n | n | n | n
Cc1ccc(NC(=O)c2ccc(Cl)c(N3C(=O)C=CC3=O)c2)cc1 | n | 49.4 | n | n | x | n | n | n
CCOC(=O)CNC(=O)CSc1ncnc2c1cnn2-c1ccccc1 | n | 41.1 | n | n | x | n | n | n
COc1ccc(S(=O)(=O)Nc2ccc3c(c2)C(=O)N([C@@H](C)CO)C[C@@H](C)[C@H](CN(C)C(=O)NC2CCCCC2)OCCCC[C@@H](C)O3)cc1 | x | x | x | x | n | x | x | x
O=C(C[C@@H]1CC[C@@H]2[C@H](COC[C@@H](O)CN2Cc2cc(F)cc(F)c2)O1)NC1CCC1 | x | x | x | x | n | x | x | x
CCOc1ccc(-c2nnc(-c3ccc(OC)cc3)o2)cc1 | n | n | n | n | x | n | x | x
COc1ccccc1NC(=S)N=Nc1c(O)[nH]c2ccc(Br)cc12 | n | n | n | n | n | n | x | x | Mdm2-MdmX confirm=84.2
CC(=O)N(C)C[C@H]1Oc2cc(C#CCN(C)C)ccc2S(=O)(=O)N([C@H](C)CO)C[C@@H]1C | x | x | x | x | n | x | x | x
Cc1cc(N2CCCCC2)nc(NCc2ccccc2)n1 | n | 47 | n | n | x | n | n | 60
COCC(=O)Nc1ccc2c(c1)C(=O)N(C)C[C@H](OC)[C@@H](C)CN(CCC(F)(F)F)[C@@H](C)CO2 | x | x | x | x | n | x | x | x
COc1cccc(S(=O)(=O)N(C)C[C@H]2Oc3ncc(C#CC(C)C)cc3C(=O)N([C@@H](C)CO)C[C@@H]2C)c1 | x | x | x | x | n | x | x | x
Cc1ccc(S(=O)(=O)N[C@H]2CC[C@@H](CCn3cc(-c4cccc(F)c4)nn3)O[C@H]2CO)cc1 | x | x | x | x | n | x | x | x
C[C@H]1CN([C@@H](C)CO)C(=O)c2cc(-c3ccc(F)cc3)cnc2O[C@@H]1CN(C)C(=O)c1ccncc1 | x | x | x | x | n | x | x | x
CCC(=O)N1[C@@H](CO)[C@H](c2ccc(C3=CCCC3)cc2)[C@@H]1CNC(=O)CN(C)C | x | x | x | x | n | x | x | x
COc1ccc(C(C(=O)NC2CCCCC2)N(C(=O)CCl)c2ccc(OC)cc2)cc1 (stereo not drawn) | 64 | n | -81 | n | x | 72 | x | x | Mdm2-MdmX confirm=95
CC(=O)Nc1sc2c(c1-c1nc3ccccc3s1)CCN(C(C)C)C2 | n | 39.8 | n | n | x | n | x | x | Mdm2-MdmX confirm=101.5
C[C@@H]1CN([C@@H](C)CO)C(=O)Cc2cc(N(C)C)ccc2O[C@H]1CN(C)Cc1ccc(Oc2ccccc2)cc1 | x | x | x | x | n | x | x | x
C/C=C/c1ccc2c(c1)O[C@H](CN(C)C(=O)Cc1cccnc1)[C@H](C)CN([C@@H](C)CO)S2(=O)=O | x | x | x | x | n | x | x | x
O=C(c1ccncc1)N1CC(=O)N2[C@H](CO)[C@H](c3ccc(/C=C/c4ccccc4)cc3)[C@@H]2C1 | x | x | x | x | n | x | x | x
O=C(Cc1cccc2ccccc12)Nc1ccc(-c2cc3ccccc3oc2=O)cc1 | n | 52.7 | n | n | x | n | 68.1 | 52.4
SMILES | TWEAK Fn14 block | HIF-2a inh | KKLEB tox | hiPSC survival | LGR2 inh | CF NFkB inh | HIF-2a inh conf | HIF-1a counter | others
Cc1cccc(Cn2ncc(Cl)c(Cl)c2=O)c1 | n | n | n | n | 99.3 | n | x | x | Mdm2-MdmX confirm=102.7
COc1ccc(/C=C/c2nc3ccccc3c(=O)o2)cc1 | 97 | 43 | n | n | 90 | n | n | 89
N#CCC(=O)N/N=C\c1cccc(OC/C=C/c2ccccc2)c1 | n | 64.4 | n | n | n | n | 71.4 | n
O=C(NCCc1ccccc1F)c1ccc2c(c1)OCCO2 | 107.8 | 91.2 | n | n | 101.8 | n | 96.3 | 100.7 | Mdm2-MdmX confirm=95.7
O=C(Nc1ccc2nc3n(c(=O)c2c1)CCCCC3)c1c(F)ccc([N+](=O)[O-])c1F | 106 | 88 | -87 | n | n | 87 | 98 | 96 | Mdm2-MdmX confirm=103
O=C(NCCCN1CCOCC1)c1ccc(-n2nc(C(F)(F)F)cc2-c2cccs2)cc1 | n | 45 | n | n | x | n | n | 66
Cn1cc(Br)c(C(=O)N/N=C/c2cccc(OC3CSC3)c2)n1 | n | n | n | n | n | n | x | x
O=C(c1ccc(F)cc1)N1CC(=O)N2[C@@H](CO)[C@@H](c3ccc(C#CC4CC4)cc3)[C@@H]2C1 | x | x | x | x | n | x | x | x
Cc1ccc(C)c(C(=O)Cn2ncc(Cl)c(Cl)c2=O)c1 | 68.3 | 86.3 | n | n | n | n | n | 104.3
CC(C)[C@H](NS(=O)(=O)c1ccccc1)C(=O)OCC(=O)N1N=C(c2ccc(Cl)cc2)CC1c1ccco1 (stereo partly drawn) | 56 | 50 | n | n | n | n | n | 89
O=C(Nc1nc(-c2cccs2)c(C(=O)C(F)(F)F)s1)c1ccco1 | n | n | n | n | n | n | x | x
COc1cc2ncc(S(=O)(=O)c3ccccc3)c(N3CCC4(CC3)OCCO4)c2cc1OC | n | 40.2 | n | n | n | n | n | 98.4
CCn1c(/C=C/N(C(C)=O)c2ccccc2)[n+](CCCS(=O)(=O)[O-])c2cc(Cl)c(Cl)cc21 | n | n | n | n | x | n | x | x
CCOC(=O)C1Nc2ccc(C(F)(F)F)cc2C2c3ccccc3CC12 (stereo not drawn) | n | n | n | n | n | n | x | x | Mdm2-MdmX confirm=65.8
COc1cc(/C=C/[N+](=O)[O-])ccc1OC(=O)c1cc2ccccc2oc1=O | n | 61.0 | n | n | x | n | n | n

Screening data deposited in PubChem by several laboratories.
